# Laboratory results reported in article PMC7862700, “An all-to-all approach to the identification of sequence-specific readers for epigenetic DNA modifications on cytosine”.
# Key:
# Test in all cases: DAPPL (digital affinity profiling via proximity ligation, sequencing); 10 mM Tris-HCl pH 7.5, 50 mM NaCl, 1 mM DTT, 4% glycerol, room temperature, 30 min; GST-TFs on glutathione beads, 16-mer random dsDNA library, 0.1% formaldehyde crosslink after washing; high values mean tight binding
# [1] = molecular target: T1, FLI1 (Homo sapiens, UniProt Q01543 1-452); details: protein: recombinant; tags: N-terminal GST; dsDNA, one strand shown
# T1 sequence: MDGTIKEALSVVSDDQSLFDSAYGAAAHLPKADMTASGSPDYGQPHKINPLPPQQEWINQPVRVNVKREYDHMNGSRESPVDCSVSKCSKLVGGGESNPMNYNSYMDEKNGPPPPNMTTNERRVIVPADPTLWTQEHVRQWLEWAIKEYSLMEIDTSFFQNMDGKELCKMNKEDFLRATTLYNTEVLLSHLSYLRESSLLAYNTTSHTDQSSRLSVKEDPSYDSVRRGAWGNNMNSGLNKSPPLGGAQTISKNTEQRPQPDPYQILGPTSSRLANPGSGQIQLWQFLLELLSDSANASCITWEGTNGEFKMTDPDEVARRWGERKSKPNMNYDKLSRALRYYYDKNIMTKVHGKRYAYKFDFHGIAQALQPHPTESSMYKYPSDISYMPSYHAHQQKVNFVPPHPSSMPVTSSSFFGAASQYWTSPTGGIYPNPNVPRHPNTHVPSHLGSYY
# Method in brief: (§1)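 Beads coated with glutathione captured GST-fused human transcription factors that had been expressed in yeast, and the factors were then given DNA barcodes and pooled with a tag-only sample. The pools were incubated with 200 nmole of a random double-stranded 16-mer DNA library in Tris/NaCl/DTT/glycerol buffer for 30 min at room temperature, washed, crosslinked with 0.1% formaldehyde and proximity-ligated with BsaI/T4 ligase at 37 °C for 1 h. PCR amplification and Illumina NextSeq500 sequencing came last. Binding signal is each hexamer's read frequency for a factor divided by its frequency for the tag-only sample.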
# [2] = molecular target: T2, ELK1 (Homo sapiens, UniProt P19419 1-428); details: protein: recombinant; tags: N-terminal GST; dsDNA, one strand shown
# T2 sequence: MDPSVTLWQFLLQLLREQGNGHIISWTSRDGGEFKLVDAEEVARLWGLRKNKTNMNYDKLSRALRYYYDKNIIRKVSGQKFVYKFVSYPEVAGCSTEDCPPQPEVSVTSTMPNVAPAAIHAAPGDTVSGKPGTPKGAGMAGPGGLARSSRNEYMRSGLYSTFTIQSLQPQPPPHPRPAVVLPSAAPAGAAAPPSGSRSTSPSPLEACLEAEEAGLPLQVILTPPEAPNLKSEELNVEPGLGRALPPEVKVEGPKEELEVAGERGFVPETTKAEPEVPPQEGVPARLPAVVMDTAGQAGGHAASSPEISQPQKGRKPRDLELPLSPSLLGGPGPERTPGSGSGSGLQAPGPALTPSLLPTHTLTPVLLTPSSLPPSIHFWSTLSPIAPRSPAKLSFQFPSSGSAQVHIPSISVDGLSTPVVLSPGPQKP
# Method in brief: as §1
# [3] = molecular target: T3, GABPA (Homo sapiens, UniProt Q06546 1-454); details: protein: recombinant; tags: N-terminal GST; dsDNA, one strand shown
# T3 sequence: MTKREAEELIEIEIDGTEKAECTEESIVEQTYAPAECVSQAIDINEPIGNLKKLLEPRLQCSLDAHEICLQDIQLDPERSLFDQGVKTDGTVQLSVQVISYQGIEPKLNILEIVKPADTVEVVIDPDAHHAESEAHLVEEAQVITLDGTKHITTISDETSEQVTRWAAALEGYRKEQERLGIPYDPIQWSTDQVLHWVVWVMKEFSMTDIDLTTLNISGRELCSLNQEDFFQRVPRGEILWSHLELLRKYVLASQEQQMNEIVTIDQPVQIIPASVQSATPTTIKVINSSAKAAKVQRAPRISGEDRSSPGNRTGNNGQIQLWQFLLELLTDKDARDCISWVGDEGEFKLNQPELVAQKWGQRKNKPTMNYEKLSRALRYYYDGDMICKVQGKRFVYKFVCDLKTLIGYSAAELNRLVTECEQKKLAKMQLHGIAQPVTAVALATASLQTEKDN
# Method in brief: as §1
# [4] = molecular target: T4, ERG (Homo sapiens, UniProt P11308 1-479); details: protein: recombinant; tags: N-terminal GST; dsDNA, one strand shown
# T4 sequence: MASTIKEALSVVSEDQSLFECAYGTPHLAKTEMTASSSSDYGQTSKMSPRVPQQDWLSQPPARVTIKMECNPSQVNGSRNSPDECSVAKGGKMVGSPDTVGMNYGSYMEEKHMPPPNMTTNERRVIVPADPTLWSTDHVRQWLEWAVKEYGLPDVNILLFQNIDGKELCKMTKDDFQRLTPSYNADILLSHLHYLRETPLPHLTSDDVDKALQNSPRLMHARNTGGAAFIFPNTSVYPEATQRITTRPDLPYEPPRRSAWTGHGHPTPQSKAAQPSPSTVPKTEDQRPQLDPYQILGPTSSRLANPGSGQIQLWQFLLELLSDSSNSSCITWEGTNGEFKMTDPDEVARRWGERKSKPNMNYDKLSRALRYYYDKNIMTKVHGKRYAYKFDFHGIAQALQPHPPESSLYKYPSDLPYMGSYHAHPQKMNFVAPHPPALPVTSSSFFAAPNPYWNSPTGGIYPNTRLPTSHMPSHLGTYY
# Method in brief: as §1
# [5] = molecular target: ELF1 (Homo sapiens, UniProt P32519 1-619); details: protein: recombinant; tags: N-terminal GST; dsDNA, one strand shown
# Sequence of ELF1 (P32519 whole entry): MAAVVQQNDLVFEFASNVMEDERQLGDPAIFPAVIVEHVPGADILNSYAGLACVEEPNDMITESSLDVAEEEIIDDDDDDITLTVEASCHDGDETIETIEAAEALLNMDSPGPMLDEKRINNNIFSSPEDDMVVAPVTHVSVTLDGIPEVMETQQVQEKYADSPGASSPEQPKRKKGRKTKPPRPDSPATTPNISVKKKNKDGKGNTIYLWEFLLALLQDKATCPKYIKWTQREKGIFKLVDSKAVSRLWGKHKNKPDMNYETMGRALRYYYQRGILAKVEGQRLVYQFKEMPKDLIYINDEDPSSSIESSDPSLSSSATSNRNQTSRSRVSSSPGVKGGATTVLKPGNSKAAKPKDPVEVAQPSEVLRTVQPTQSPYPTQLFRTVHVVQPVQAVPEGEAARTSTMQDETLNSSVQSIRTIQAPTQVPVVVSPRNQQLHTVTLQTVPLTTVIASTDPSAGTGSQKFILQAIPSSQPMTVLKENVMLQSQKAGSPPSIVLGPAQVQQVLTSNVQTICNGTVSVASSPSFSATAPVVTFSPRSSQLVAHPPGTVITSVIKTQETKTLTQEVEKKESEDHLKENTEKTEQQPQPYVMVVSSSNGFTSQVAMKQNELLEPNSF
# Method in brief: as §1
# [6] = molecular target: T5, EHF (Homo sapiens, UniProt Q9NZC4 1-300); details: protein: recombinant; tags: N-terminal GST; dsDNA, one strand shown
# T5 sequence: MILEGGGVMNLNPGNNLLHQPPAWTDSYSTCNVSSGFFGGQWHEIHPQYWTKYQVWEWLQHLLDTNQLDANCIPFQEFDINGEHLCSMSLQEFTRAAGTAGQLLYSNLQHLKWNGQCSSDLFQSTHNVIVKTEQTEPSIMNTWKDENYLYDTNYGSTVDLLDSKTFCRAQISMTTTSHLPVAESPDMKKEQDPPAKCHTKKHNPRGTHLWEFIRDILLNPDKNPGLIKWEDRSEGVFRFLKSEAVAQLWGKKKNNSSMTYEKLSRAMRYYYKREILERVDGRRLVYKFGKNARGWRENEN
# Method in brief: as §1
# [7] = molecular target: SPI1 (Homo sapiens, UniProt P17947 1-270); details: protein: recombinant; tags: N-terminal GST; dsDNA, one strand shown
# Method in brief: as §1
# [8] = molecular target: SPIB (Homo sapiens, UniProt Q01892 1-262); details: protein: recombinant; tags: N-terminal GST; dsDNA, one strand shown
# Sequence of SPIB (Q01892 whole entry): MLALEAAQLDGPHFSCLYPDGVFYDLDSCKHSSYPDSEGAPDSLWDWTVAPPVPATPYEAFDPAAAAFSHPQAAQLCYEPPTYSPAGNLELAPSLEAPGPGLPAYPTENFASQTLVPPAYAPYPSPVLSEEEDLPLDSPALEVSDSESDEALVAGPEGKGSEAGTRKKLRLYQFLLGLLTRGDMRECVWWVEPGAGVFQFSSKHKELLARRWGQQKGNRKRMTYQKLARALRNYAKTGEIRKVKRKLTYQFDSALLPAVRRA
# Method in brief: as §1
# [9] = molecular target: T6, ELK3 (Homo sapiens, UniProt P41970 1-407); details: protein: recombinant; tags: N-terminal GST; dsDNA, one strand shown
# T6 sequence: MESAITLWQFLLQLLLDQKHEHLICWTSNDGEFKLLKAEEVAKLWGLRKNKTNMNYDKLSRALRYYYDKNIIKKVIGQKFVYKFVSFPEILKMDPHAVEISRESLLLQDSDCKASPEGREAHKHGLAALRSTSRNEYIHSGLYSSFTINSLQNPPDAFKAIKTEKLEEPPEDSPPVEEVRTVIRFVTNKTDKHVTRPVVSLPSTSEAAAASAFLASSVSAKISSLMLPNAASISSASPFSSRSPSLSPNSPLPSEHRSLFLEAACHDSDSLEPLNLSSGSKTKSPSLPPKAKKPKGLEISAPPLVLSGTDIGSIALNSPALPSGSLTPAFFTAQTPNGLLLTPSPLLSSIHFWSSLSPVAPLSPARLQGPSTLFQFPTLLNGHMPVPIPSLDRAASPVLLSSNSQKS
# Method in brief: as §1
# [10] = molecular target: T7, FEV (Homo sapiens, UniProt Q99581 1-238); details: protein: recombinant; tags: N-terminal GST; dsDNA, one strand shown
# T7 sequence: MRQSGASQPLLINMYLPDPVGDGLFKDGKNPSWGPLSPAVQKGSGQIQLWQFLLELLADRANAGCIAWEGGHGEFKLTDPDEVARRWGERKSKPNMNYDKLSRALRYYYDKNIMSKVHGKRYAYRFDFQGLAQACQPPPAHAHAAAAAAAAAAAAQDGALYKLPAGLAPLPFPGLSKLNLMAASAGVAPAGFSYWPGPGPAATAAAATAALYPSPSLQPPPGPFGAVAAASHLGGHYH
# Method in brief: as §1
# [11] = molecular target: ETV5 (Homo sapiens, UniProt P41161 1-510); details: protein: recombinant; tags: N-terminal GST; dsDNA, one strand shown
# Sequence of ETV5 (P41161 whole entry): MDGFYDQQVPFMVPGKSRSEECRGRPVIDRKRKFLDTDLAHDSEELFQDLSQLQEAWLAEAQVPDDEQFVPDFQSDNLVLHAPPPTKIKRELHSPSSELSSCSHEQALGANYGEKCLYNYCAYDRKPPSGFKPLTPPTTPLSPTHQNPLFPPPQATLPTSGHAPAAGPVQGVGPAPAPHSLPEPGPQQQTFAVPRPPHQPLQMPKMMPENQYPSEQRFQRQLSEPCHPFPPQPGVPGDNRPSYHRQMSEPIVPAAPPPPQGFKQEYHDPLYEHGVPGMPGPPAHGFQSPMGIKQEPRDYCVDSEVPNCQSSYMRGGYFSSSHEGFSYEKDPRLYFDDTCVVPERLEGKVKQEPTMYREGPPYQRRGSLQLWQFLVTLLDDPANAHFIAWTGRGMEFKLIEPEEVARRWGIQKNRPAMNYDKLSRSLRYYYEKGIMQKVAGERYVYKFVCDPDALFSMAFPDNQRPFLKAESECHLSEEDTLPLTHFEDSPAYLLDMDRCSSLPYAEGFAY
# Method in brief: as §1
# [12] = molecular target: HSF1 (Homo sapiens, UniProt Q00613 1-529); details: protein: recombinant; tags: N-terminal GST; chain copies: 3; dsDNA, one strand shown
# Sequence of HSF1 (Q00613 whole entry): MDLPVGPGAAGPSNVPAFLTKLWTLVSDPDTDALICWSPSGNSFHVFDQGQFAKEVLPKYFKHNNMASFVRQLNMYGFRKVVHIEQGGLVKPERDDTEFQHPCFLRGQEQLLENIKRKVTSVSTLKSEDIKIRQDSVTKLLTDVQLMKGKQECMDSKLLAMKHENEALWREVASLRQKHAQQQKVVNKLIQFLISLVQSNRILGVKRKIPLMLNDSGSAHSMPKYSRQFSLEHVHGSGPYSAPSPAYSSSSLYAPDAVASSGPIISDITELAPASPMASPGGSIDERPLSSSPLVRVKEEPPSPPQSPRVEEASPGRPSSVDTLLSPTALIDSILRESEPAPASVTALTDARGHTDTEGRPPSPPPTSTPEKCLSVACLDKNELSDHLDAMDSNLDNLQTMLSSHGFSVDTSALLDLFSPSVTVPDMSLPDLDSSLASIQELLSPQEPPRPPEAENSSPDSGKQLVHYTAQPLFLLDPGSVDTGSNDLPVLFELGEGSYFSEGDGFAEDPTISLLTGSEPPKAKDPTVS
# Method in brief: as §1
# [13] = molecular target: T8, SPIC (Homo sapiens, UniProt Q8N5J4 1-248); details: protein: recombinant; tags: N-terminal GST; dsDNA, one strand shown
# T8 sequence: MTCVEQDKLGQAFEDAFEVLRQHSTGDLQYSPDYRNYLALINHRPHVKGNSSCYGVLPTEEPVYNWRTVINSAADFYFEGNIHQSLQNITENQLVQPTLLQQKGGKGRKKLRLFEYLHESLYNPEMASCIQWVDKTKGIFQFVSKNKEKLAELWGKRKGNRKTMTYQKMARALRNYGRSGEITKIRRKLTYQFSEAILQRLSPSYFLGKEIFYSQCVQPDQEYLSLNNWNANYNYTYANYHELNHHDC
# Method in brief: as §1
# [14] = molecular target: ELF4 (Homo sapiens, UniProt Q99607 1-663); details: protein: recombinant; tags: N-terminal GST; dsDNA, one strand shown
# Sequence of ELF4 (Q99607 whole entry): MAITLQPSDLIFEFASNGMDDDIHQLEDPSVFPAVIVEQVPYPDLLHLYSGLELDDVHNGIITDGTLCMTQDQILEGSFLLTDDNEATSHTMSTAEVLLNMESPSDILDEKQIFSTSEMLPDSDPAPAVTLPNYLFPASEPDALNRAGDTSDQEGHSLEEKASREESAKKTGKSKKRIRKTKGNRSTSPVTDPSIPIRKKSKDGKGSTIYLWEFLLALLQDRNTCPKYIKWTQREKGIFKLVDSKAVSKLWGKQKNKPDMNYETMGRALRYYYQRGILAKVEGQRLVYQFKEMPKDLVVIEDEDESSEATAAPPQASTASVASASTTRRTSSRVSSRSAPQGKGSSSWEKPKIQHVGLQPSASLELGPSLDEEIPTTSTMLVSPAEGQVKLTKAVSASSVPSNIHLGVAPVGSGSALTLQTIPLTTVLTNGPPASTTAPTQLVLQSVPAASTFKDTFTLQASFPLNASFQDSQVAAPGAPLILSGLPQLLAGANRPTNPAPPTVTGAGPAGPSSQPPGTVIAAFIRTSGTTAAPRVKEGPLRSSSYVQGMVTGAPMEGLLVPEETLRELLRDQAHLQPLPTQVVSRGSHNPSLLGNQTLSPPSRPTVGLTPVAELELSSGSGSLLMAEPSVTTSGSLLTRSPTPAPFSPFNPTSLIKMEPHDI
# Method in brief: as §1
# [15] = molecular target: T9, ELK4 (Homo sapiens, UniProt P28324-2 1-405); details: protein: recombinant; tags: N-terminal GST; dsDNA, one strand shown
# T9 sequence: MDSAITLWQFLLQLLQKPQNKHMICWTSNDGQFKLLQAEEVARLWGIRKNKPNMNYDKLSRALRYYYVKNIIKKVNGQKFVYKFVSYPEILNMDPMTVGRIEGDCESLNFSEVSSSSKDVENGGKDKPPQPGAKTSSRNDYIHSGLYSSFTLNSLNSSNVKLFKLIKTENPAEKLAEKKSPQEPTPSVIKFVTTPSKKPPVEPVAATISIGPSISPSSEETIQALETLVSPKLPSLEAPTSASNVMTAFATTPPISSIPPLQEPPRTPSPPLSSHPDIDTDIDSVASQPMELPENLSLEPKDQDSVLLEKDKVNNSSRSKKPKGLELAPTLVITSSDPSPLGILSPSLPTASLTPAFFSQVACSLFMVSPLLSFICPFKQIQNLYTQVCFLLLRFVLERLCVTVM
# Method in brief: as §1
# [16] = molecular target: T10, ETV2 (Homo sapiens, UniProt O00321 1-342); details: protein: recombinant; tags: N-terminal GST; dsDNA, one strand shown
# T10 sequence: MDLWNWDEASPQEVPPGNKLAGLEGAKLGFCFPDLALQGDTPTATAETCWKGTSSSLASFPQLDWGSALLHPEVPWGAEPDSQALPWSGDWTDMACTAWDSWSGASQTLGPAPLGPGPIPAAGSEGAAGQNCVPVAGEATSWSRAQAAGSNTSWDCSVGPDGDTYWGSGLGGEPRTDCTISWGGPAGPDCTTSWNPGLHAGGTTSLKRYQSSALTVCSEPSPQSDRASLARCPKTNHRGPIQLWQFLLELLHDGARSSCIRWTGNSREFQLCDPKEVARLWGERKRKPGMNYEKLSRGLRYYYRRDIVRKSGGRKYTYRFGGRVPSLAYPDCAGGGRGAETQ
# Method in brief: as §1
# [17] = molecular target: T11, ELF3 (Homo sapiens, UniProt P78545 1-371); details: protein: recombinant; tags: N-terminal GST; dsDNA, one strand shown
# T11 sequence: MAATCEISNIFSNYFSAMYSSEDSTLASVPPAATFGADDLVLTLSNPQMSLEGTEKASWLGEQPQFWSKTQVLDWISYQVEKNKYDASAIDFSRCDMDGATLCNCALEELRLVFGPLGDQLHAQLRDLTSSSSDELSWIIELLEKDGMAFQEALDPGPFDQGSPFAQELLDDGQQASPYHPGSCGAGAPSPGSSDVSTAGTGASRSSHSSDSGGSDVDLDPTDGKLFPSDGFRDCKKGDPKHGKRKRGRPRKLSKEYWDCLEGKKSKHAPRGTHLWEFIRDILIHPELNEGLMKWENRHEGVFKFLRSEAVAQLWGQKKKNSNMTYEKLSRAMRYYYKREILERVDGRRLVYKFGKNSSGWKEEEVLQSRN
# Method in brief: as §1
# [18] = molecular target: CRX (Homo sapiens, UniProt O43186 1-299); details: protein: recombinant; tags: N-terminal GST; dsDNA, one strand shown
# Sequence of CRX (O43186 whole entry): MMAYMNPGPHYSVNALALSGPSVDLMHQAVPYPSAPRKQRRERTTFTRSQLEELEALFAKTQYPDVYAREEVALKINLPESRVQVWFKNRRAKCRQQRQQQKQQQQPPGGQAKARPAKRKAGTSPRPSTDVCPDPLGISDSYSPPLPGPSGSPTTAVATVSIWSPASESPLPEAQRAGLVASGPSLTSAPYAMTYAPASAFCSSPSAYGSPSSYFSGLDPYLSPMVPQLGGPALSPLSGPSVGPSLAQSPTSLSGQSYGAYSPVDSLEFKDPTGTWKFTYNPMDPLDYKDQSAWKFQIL
# Method in brief: as §1
# [19] = molecular target: ETV1 (Homo sapiens, UniProt P50549 1-477); details: protein: recombinant; tags: N-terminal GST; dsDNA, one strand shown
# Sequence of ETV1 (P50549 whole entry): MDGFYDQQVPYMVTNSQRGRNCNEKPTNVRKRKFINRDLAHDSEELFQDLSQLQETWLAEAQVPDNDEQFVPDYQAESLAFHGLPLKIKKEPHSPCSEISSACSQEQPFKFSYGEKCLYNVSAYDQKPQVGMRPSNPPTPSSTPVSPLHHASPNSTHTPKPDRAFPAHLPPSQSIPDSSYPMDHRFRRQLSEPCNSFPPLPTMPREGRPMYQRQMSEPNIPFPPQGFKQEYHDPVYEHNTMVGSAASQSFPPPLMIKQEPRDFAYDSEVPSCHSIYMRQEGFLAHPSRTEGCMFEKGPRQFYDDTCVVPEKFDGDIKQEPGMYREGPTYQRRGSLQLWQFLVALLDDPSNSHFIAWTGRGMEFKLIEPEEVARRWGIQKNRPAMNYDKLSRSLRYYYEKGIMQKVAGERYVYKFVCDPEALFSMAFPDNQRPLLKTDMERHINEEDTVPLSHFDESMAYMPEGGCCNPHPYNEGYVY
# Method in brief: as §1
sequence,measurement,setting,value
TGACCG,binding signal,[1],"1.62 fold enrichment (6-mer frequency, TF over GST control)"
same,binding signal,[2],"1.48 fold enrichment (6-mer frequency, TF over GST control)"
same,binding signal,[3],"1.59 fold enrichment (6-mer frequency, TF over GST control)"
same,binding signal,[4],"1.55 fold enrichment (6-mer frequency, TF over GST control)"
same,binding signal,[5],"1.53 fold enrichment (6-mer frequency, TF over GST control)"
same,binding signal,[6],"1.53 fold enrichment (6-mer frequency, TF over GST control)"
same,binding signal,[7],"1.52 fold enrichment (6-mer frequency, TF over GST control)"
same,binding signal,[8],"1.44 fold enrichment (6-mer frequency, TF over GST control)"
same,binding signal,[9],"1.47 fold enrichment (6-mer frequency, TF over GST control)"
same,binding signal,[10],"1.66 fold enrichment (6-mer frequency, TF over GST control)"
same,binding signal,[11],"1.33 fold enrichment (6-mer frequency, TF over GST control)"
same,binding signal,[12],"1.17 fold enrichment (6-mer frequency, TF over GST control)"
same,binding signal,[13],"1.68 fold enrichment (6-mer frequency, TF over GST control)"
same,binding signal,[14],"1.47 fold enrichment (6-mer frequency, TF over GST control)"
same,binding signal,[15],"1.4 fold enrichment (6-mer frequency, TF over GST control)"
same,binding signal,[16],"1.52 fold enrichment (6-mer frequency, TF over GST control)"
same,binding signal,[17],"1.66 fold enrichment (6-mer frequency, TF over GST control)"
same,binding signal,[18],"1.1 fold enrichment (6-mer frequency, TF over GST control)"
same,binding signal,[19],"1.56 fold enrichment (6-mer frequency, TF over GST control)"
